# Measured values published in PubChem BioAssay.
# Active and inactive are the calls of the source.
# How the values were obtained:
# [1] = optical density shifts of acrAB sulA E. coli – strain DRC41, OD650, 48 h, E. coli filamentation inducer project, primary screen (AID 1152); conditions: higher = more signal, called active from +8 up or from −8 down;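 also: E. coli MC1000 strain DRC41 lacking acrAB efflux pump and sulA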
# [2] = probe aLefty1 binding on compound microarray – biochemical, small-molecule microarray, 635/667 nm fluorescence, primary screen (AID 1153); conditions: higher = more signal;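 also: score merges spot fluorescence with signal-to-noise ratio from the scanned slide images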
# [3] = plasmodial surface anion channel blockers, osmotic lysis – cell-based, P. falciparum Indochina, OD700, 1 h, primary screen (AID 1154); conditions: P. falciparum Indochina infected RBC osmotic lysis, higher = more signal, called active from +8 up or from −8 down
# [4] = plasmodial surface anion channel blockers, osmotic lysis – cell-based, P. falciparum Indochina, OD700, 2 h, primary screen (AID 1155);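 also: lysis reports solute entry through the parasite surface anion channel PSAC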; conditions: P. falciparum Indochina infected erythrocytes, higher = more signal, called active from +8 up or from −8 down
# [5] = changes in parasitized red cell lysis, either direction – P. falciparum Indochina, OD700, 3 h, PSAC antagonist project, primary screen (AID 1156); conditions: P. falciparum-infected erythrocytes, osmotic lysis, higher = more signal, called active from +8 up or from −8 down
# [6] = plasmodial surface anion channel blockers, osmotic lysis – cell-based, P. falciparum Indochina, OD700, 18 h, primary screen (AID 1157); conditions: P. falciparum Indochina infected erythrocytes, osmotic lysis OD700, 18 h; higher = more signal, called active from +8 up or from −8 down
# [7] = S6 kinase pathway phospho-S6 level changes – cell-based, A549, cytoblot, luminescence, serum-stimulated, primary screen (AID 1158); conditions: 5 h, higher = more signal;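 also: serum-stimulated A549 lung adenocarcinoma cells; signal is phosphorylated S6 detected by cytoblot immunostaining with HRP secondary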
# [8] = biological target: NADPH oxidase 2 (Homo sapiens) (UniProt P04839); test: compounds shifting NOX2 Amplex Red fluorescence – cell-based, HEK293-NOX2, PMA-stimulated, NOX inhibitor project, primary screen (AID 1159); conditions: 45 min, higher = more signal, called active from +8 up or from −8 down; also: test concentration not given here
# Sequence of NADPH oxidase 2 (Homo sapiens) (P04839 whole entry, looked up): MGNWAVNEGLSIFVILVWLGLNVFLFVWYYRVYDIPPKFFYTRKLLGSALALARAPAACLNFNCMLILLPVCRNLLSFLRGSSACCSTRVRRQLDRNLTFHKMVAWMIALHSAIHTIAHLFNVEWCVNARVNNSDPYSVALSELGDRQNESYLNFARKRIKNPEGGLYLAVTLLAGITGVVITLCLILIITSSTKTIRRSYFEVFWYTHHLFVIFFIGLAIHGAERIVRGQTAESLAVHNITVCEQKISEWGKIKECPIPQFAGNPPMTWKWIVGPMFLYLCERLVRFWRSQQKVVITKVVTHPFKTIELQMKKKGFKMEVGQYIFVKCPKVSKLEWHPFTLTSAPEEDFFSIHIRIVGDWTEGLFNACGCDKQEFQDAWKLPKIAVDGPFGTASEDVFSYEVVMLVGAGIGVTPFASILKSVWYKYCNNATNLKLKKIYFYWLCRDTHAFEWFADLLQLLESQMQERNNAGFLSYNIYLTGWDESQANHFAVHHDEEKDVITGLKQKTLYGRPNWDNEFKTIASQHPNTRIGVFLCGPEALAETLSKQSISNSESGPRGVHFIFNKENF
# [9] = biological target: NADPH oxidase 4 (Homo sapiens) (UniProt Q9NPH5); test: compounds shifting NOX4 Amplex Red fluorescence – cell-based, HEK293-NOX4, tetracycline-induced, NOX inhibitor project, primary screen (AID 1160); conditions: HEK293-NOX4, Amplex Red H2O2 fluorescence, 45 min; higher = more signal, called active from +8 up or from −8 down
# Sequence of NADPH oxidase 4 (Homo sapiens) (Q9NPH5 whole entry, looked up): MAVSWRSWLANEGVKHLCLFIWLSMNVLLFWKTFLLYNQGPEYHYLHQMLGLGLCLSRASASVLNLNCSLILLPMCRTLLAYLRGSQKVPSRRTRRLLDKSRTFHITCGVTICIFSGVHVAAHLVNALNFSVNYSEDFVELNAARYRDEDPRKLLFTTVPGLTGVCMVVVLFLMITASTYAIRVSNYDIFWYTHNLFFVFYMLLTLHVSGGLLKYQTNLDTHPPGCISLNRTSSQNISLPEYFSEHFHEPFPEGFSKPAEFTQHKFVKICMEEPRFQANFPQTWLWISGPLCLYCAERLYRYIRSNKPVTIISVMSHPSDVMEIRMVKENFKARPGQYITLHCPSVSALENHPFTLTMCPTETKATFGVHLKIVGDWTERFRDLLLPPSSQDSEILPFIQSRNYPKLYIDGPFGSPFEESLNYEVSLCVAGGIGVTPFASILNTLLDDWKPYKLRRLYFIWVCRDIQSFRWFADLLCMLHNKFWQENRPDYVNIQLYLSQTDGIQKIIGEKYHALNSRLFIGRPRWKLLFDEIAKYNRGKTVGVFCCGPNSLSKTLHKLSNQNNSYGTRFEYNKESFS
# [10] = biological target: NADPH oxidase 5 (Homo sapiens) (UniProt Q96PH1); test: compounds shifting NOX5 Amplex Red fluorescence – cell-based, HEK293-NOX5, NOX inhibitor project, primary screen (AID 1161); conditions: HEK293-NOX5, ionomycin, 45 min, higher = more signal
# Sequence of NADPH oxidase 5 (Homo sapiens) (Q96PH1 whole entry, looked up): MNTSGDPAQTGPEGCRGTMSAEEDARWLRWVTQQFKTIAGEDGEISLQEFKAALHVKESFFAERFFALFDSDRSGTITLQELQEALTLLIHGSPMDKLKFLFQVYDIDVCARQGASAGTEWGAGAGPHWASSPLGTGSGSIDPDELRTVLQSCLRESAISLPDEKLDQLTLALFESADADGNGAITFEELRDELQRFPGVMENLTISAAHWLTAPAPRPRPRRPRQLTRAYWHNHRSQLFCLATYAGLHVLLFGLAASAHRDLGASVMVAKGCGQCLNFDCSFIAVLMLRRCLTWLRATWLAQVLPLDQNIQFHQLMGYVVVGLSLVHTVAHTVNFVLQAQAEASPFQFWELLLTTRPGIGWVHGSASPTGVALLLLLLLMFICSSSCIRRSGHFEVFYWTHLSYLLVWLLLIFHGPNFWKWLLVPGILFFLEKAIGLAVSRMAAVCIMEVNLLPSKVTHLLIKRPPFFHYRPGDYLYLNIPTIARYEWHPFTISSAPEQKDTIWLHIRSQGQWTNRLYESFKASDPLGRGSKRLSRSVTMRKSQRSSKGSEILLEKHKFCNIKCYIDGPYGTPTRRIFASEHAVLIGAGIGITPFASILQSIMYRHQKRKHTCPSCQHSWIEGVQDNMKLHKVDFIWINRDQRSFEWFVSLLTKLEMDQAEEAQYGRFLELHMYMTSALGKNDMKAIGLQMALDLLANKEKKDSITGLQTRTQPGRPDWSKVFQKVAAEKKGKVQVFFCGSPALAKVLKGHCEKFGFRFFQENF
# [11] = compound effects on lung adenocarcinoma cell viability – A549, calcein-AM fluorescence, 48 h, basal, profiling panel (AID 1162); conditions: higher = more signal; also: test concentration not given here
# [12] = compound effects on differentiated 3T3-L1 adipocyte viability – cell-based, 3T3-L1 adipocytes, calcein-AM fluorescence, 48 h, basal, profiling panel (AID 1163); conditions: 3T3-L1 adipocytes viability, higher = more signal; also: test concentration not given here
# [13] = compound effects on hepatocellular carcinoma cell viability – HepG2, calcein-AM fluorescence, 48 h, basal, profiling panel (AID 1164); conditions: higher = more signal; also: test concentration not given here
# [14] = compound effects on multiple myeloma cell viability – MM1S, calcein-AM fluorescence, 48 h, basal, profiling panel (AID 1165); conditions: higher = more signal; also: test concentration not given here
# [15] = calcein-AM signal in unstimulated myeloma cells – cell-based, calcein-AM fluorescence, 48 h, PK04 Diversity Set, profiling panel (AID 1166); conditions: RPMI8226 myeloma viability, higher = more signal;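 also: cells grown under basal conditions without added stimulus; test concentration not given here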
# [16] = JC-1 mitochondrial signal, unstimulated HepG2 cells – cell-based, JC-1 fluorescence, 24 h, 100 nL compound, profiling panel (AID 1167); conditions: HepG2 mitochondrial potential, higher = more signal; also: test concentration not given here
# [17] = JC-1 mitochondrial signal, unstimulated adipocytes – cell-based, JC-1 fluorescence, 3T3-L1 adipocytes, 24 h, 100 nL compound, profiling panel (AID 1168); conditions: JC-1 mitochondrial fluorescence, higher = more signal, called active from +8 up or from −8 down; also: test concentration not given here
# [18] = JC-1 mitochondrial signal, unstimulated myeloma cells – cell-based, JC-1 fluorescence, RPMI8226, 24 h, 100 nL compound, profiling panel (AID 1169); conditions: JC-1 mitochondrial potential fluorescence, higher = more signal; also: test concentration not given here
# [19] = JC-1 mitochondrial signal, unstimulated MM1S myeloma – cell-based, JC-1 fluorescence, 24 h, 100 nL compound, profiling panel (AID 1170); conditions: MM1S mitochondrial potential, higher = more signal; also: test concentration not given here
# [20] = resazurin metabolic signal in A549 cells – cell-based, resazurin fluorescence, 24 h, PK04 Diversity Set, profiling panel (AID 1171); conditions: A549 viability, higher = more signal, called active from +8 up or from −8 down; also: test concentration not given here
Compound,z-score [1],composite z-score [2],z-score [3],z-score [4],z-score [5],z-score [6],z-score [7],z-score [8],z-score [9],z-score [10],z-score [11],z-score [12],z-score [13],z-score [14],z-score [15],z-score [16],z-score [17],z-score [18],z-score [19],z-score [20]
CCCNC(=O)OC[C@H]1O[C@H](CCON=C(C)CCN2CCc3nc(CC)c(CC)cc3C2)C=C[C@@H]1Oc1ccc(OC)cc1,-0.611 (inactive),-0.0949,8.46 (active),1.12 (inactive),1.66 (inactive),0.539 (inactive),0.58,-3.19 (inactive),-1.7 (inactive),-3.32,-0.142,0.73,-0.304,-2.95,-3.14,4.22,-1.48 (inactive),-0.0505,0.598,-0.245 (inactive)
CC(=O)OC[C@H]1O[C@H](C#Cc2ccccc2)C=C[C@@H]1OC(C)=O,0.714 (inactive),-0.234,1.12 (inactive),-0.08 (inactive),-0.0923 (inactive),-0.219 (inactive),-0.283,1.61 (inactive),0.415 (inactive),1.54,-0.188,0.0552,-0.136,-3.51,-3.71,-1.65,0.458 (inactive),-1.04,-2.48,-0.713 (inactive)
C[C@@H](c1ccccc1)N1C(=O)[C@H]2[C@H]3[C@H](O)[C@H](O)CC(=O)[C@H]3CC[C@H]2C1=O,0.477 (inactive),-0.196,-0.74 (inactive),0.0593 (inactive),-0.105 (inactive),0.0091 (inactive),0.297,-0.522 (inactive),0.05 (inactive),0.811,0.614,0.205,0.92,0.358,-0.094,0.311,1.27 (inactive),-0.826,1.05,0.288 (inactive)
O=C1CCCC(C2=CCCCC2=O)C1 (stereo not given),-0.316 (inactive),-0.0224,0.599 (inactive),-0.349 (inactive),0.231 (inactive),-0.168 (inactive),0.142,-0.7 (inactive),-0.427 (inactive),-0.253,-0.965,-0.824,-0.114,0.322,0.652,0.512,-0.845 (inactive),0.987,-0.857,-0.684 (inactive)
COC(=O)CC=C[C@@H](C)[C@@H](C=NO[C@@H](C)c1cn([C@H](CO)Cc2ccccc2)nn1)NS(=O)(=O)c1ccc(C)cc1,0.264 (inactive),0.196,0.507 (inactive),-1.66 (inactive),-0.598 (inactive),-1.93 (inactive),1.85,-0.575 (inactive),0.328 (inactive),0.17,0.788,0.521,1.35,0.56,0.593,-1.24,0.153 (inactive),-0.249,-0.648,-0.685 (inactive)
CCOC(=O)[C@H](Cc1ccccc1)NC(=O)CCC1CC(OC(=O)NCCc2ccc(F)cc2)CC2(CCCC(COC(=O)NCC3CCCCC3)O2)O1 (stereo not given in full),1.08 (inactive),-0.0536,-0.0955 (inactive),0.672 (inactive),0.753 (inactive),0.416 (inactive),0.681,0.102 (inactive),1.12 (inactive),0.0102,1.35,-0.78,0.901,-3.14,0.219,0.809,0.367 (inactive),-0.0221,-1.29,0.384 (inactive)
COC(=O)[C@H](C)NC(=O)CCC1CC(OC(=O)NCCc2ccc(F)cc2)CC2(CCCC(COC(=O)NCc3cccc(C(F)(F)F)c3)O2)O1 (stereo not given in full),0.419 (inactive),-0.181,9.11 (active),0.445 (inactive),-0.45 (inactive),0.125 (inactive),-0.416,1.23 (inactive),-1.65 (inactive),-1.14,-0.925,0.704,-1.69,-3.48,-0.416,-0.15,-0.835 (inactive),0.54,0.533,-0.0257 (inactive)
CC(=O)Nc1ccc([C@@H]2N[C@H](C(=O)O)CC[C@H]2C)cc1,0.961 (inactive),-0.017,-0.188 (inactive),0.182 (inactive),-0.23 (inactive),-0.267 (inactive),0.699,-0.121 (inactive),0.195 (inactive),0.13,0.858,0.122,-0.0918,0.402,-0.371,1.14,0.456 (inactive),-0.355,-0.0501,-0.542 (inactive)
CO[C@H]1COC(=O)[C@H](C)NC(=O)CC=C[C@@H](C)[C@H](OC)COC(=O)[C@@H](OCc2ccccc2)C=C[C@@H]1C,0.31 (inactive),-0.0544,-0.352 (inactive),0.101 (inactive),0.912 (inactive),0.378 (inactive),-0.191,1.18 (inactive),0.332 (inactive),-0.017,0.0192,0.0912,0.645,-0.144,-0.646,0.00399,-0.29 (inactive),-0.0466,0.474,0.703 (inactive)
CCN1C(=O)[C@H]2[C@H]3[C@H](O)[C@H](O)CC(=O)[C@@H]3CC[C@H]2C1=O,0.0972 (inactive),-0.149,-0.0937 (inactive),-0.0275 (inactive),-0.403 (inactive),-0.138 (inactive),-0.108,-1.19 (inactive),0.1 (inactive),0.0328,0.111,0.0891,0.0082,-0.681,0.177,0.231,0.55 (inactive),-0.0467,-0.22,-0.561 (inactive)
CO[C@@H]1COC(=O)CC=C[C@H](C)[C@H](OC)COC(=O)[C@H](C)NC(=O)CC=C[C@H]1C,0.525 (inactive),-0.012,0.0859 (inactive),0.0159 (inactive),0.704 (inactive),0.107 (inactive),-0.0908,-0.402 (inactive),-0.249 (inactive),-0.159,0.296,0.256,0.64,-0.0284,0.403,0.904,-0.878 (inactive),0.403,0.273,0.932 (inactive)
CC(=O)OC[C@H]1O[C@H](CCON=C2[C@H]3CCn4c(=O)n(-c5ccccc5)c(=O)n4[C@H]3[C@H](O)[C@@H]3O[C@H]23)C=C[C@@H]1OC(C)=O,0.0711 (inactive),0.637,0.553 (inactive),0.0612 (inactive),-0.192 (inactive),0.269 (inactive),-0.84,-0.564 (inactive),0.0641 (inactive),-0.0303,0.0488,-1.08,0.254,-0.775,-0.645,-0.58,-0.91 (inactive),0.602,-0.876,-0.862 (inactive)
CCOC(=O)[C@H](Cc1ccccc1)NC(=O)CCC1CC(OC(=O)NCc2ccc3c(c2)OCO3)CC2(CCCC(COC(=O)NCCc3ccccc3OC)O2)O1 (stereo not given in full),-0.567 (inactive),-0.0547,1.3 (inactive),0.627 (inactive),-0.451 (inactive),0.222 (inactive),-0.254,0.799 (inactive),-1.05 (inactive),1.28,-1.24,-0.399,-0.519,-0.271,-0.502,-0.778,-0.877 (inactive),0.444,0.00939,0.124 (inactive)
C#CCCCON=C1C[C@@H](O)[C@@H](O)[C@@H]2[C@@H]3C(=O)N(c4cccc(Oc5ccccc5)c4)C(=O)[C@@H]3CC[C@H]12,0.496 (inactive),0.042,1.7 (inactive),0.977 (inactive),0.773 (inactive),0.232 (inactive),-0.203,-0.683 (inactive),0.186 (inactive),-0.676,1.08,0.139,0.411,0.632,0.116,0.862,0.57 (inactive),-0.263,-1.29,0.19 (inactive)
CCOC(=O)[C@H](Cc1ccccc1)NC(=O)CCC1CC(OC(=O)NCc2cccc3ccccc23)CC2(CCCC(COC(=O)NCC(c3ccccc3)c3ccccc3)O2)O1 (stereo not given in full),-0.0812 (inactive),-0.116,9.16 (active),1.24 (inactive),-1.06 (inactive),-0.343 (inactive),0.704,0.782 (inactive),0.674 (inactive),0.347,1.15,-0.0155,-0.808,-3.22,0.632,0.353,-0.151 (inactive),-0.107,-0.886,1.36 (inactive)
C=CC[C@@H]1C=C[C@H](ON=C(C)CCN2CCc3nc(-c4ccccc4)c(-c4ccccc4)cc3C2)[C@@H](CO)O1,0.418 (inactive),0.0446,4.53 (inactive),0.809 (inactive),0.85 (inactive),0.538 (inactive),-0.0288,-2.79 (inactive),-0.835 (inactive),-2.75,2.2,0.114,2.31,-2.36,-0.141,3.86,-1.91 (inactive),0.518,-1.17,0.548 (inactive)
CSCC[C@@H]1NC(=O)CC=C[C@@H](C)COC(=O)[C@@H](C)COC1=O,-0.136 (inactive),-0.283,-0.434 (inactive),0.28 (inactive),0.742 (inactive),0.0841 (inactive),-0.0649,-1.13 (inactive),0.279 (inactive),0.238,0.63,0.115,1.47,0.269,0.341,0.852,0.0903 (inactive),-0.994,-0.122,0.377 (inactive)
